Assay results from PubChem BioAssay (NCI).
“And” between values parts separate entries of the source, which are not always exact repeats. Identical values can stand only once. This is part of a sample that, as a whole, favours compounds with a hit. Of some 83,000 tested, about 20% had one in any assay.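 Interpretation: 100, growth as untreated; towards 0, rising growth inhibition; 0, no net growth; 0 to -100, cell death. Compounds scoring below 10 were considered active.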 A number with no mark means an inactive call. The source made the active and inactive calls.

These compounds were tested on MDA-MB-468 breast (assay: NCI-60 one-dose screen, 48 h (100 = growth as untreated, 0 = no growth, -100 = all killed)). Conditions: 10 µM unless noted.

Point of comparison: `CC(=O)OCCCCCNc1ccccc1`, growth 125%. Against it:
- CN1CCN(c2ccc(-c3cc4c(Nc5ccc(F)c(Cl)c5)ncnn4c3)cn2)CC1 — lower, 70.1%
- C=CCn1c(SCC(=O)Nc2ccc(C(=O)/C=C/c3ccc(OC)cc3)cc2)nnc1-c1ccc(OC)c(OC)c1 — lower, 75%
- CCCCCS(=O)(=O)Nc1ccc(C(=O)O)cc1 — lower, 104%
- N/C(=N\OC(=O)CSc1nc2ccccc2s1)c1ccc2ccccc2c1 — lower, 102%
- COc1ccc(C(=O)Nc2cccc(C3CCc4c(cc(OC)c(OC)c4OC)O3)c2)cc1 (stereo not given) — lower, 12.4%
- CCOc1ccc(-n2nc(C(=O)Nc3cc(OC)c(OC)c(OC)c3)nc2-c2cc(OC)c(OC)c(OC)c2)cc1 — lower, 82%
- N#Cc1c2ccccc2nc2ccccc12 — lower, 84.5%
- CC1(C)[C@@H](O)CC[C@]2(C)[C@H]3CC[C@@H]4[C@H]5[C@H](C(=O)/C=C\c6ccccn6)CC[C@]5(O)CC[C@@]4(C)[C@]3(C)CC[C@@H]12 — lower, 23.8%
- COc1ccc(C(=O)Nc2cccc(-c3cc(=O)c4c(OC)c(OC)c(OC)cc4o3)c2)cc1 — lower, 75.2%
- CCN(CC)c1ccc(C2=NN(C(C)=O)C(c3cc(OC)c(OC)c(OC)c3)C2)cc1 (stereo not given) — lower, 17%
- COC1=CC(c2ccc[nH]2)=N/C1=C\c1[nH]c(C)c(C(=O)CCCCC(=O)NC(C)(C)C)c1C — lower, 33.9%
- Cc1oc(-c2ccc(Cl)cc2Cl)cc1C(=O)Nc1nccs1 — lower, 94.4%
- CCCCCCCCCC1=NC(C)(C)CN1C(C)(C)CO — lower, 70.3%
- CCOC(=O)CC(C#N)(CC(=O)OCC)C(=O)OCC — lower, 96.9%
- COc1cc(CNC(=O)c2ccsc2Nc2ccnc(C(F)(F)F)c2)ccc1O — lower, 95.6%
- Nc1nc(N(Cc2ccccc2)c2ccccc2)c2cn[nH]c2n1 — lower, 33.3%
- COc1ccc(-c2csc(NC(=O)CO[N+](=O)[O-])n2)cc1 — lower, 113%
- Oc1ccc(-c2[nH]c3ccccc3c2-c2nc3ccccc3o2)cc1 — lower, 26.1%
- O=c1ccc2cc3ccccc3cc2[nH]1 — lower, 99%
- NCCn1cc(-c2nc(-c3c[nH]c4ncccc34)cs2)c2cc(F)ccc21 — lower, 64.9%
- CCNc1ncnc2c1cnn2C1CCCO1 (stereo not given) — lower, 102%
- CC1=C(C(=O)Nc2ccccc2)C(c2ccc3c(c2)OCCO3)NC(=O)N1 (stereo not given) — lower, 106%
- N#Cc1c(-c2ccccc2)nc(SCc2nnc(-c3ccc(Cl)cc3)o2)[nH]c1=O — lower, 103%
- CCCOc1ccc(/C=N/Nc2cc(C)nc3ccc(Br)cc23)cc1 — lower, 96.1%
- Fc1ccc(-c2nn3c(-c4cc(C(F)(F)F)cc(C(F)(F)F)c4)nnc3s2)cc1 — lower, 25.5%
- C=CCOc1ccc(N=NC(C#N)C#N)cc1 — lower, 30.3%
- CCCCN(CCCC)CC(C)(C)C(O)c1ccc(OC)c2ccccc12 (stereo not given) — lower, 41.8%
- COc1ccc2[nH]cc(C(c3cc(F)cc(F)c3)c3c[nH]c4ccc(OC)cc34)c2c1 — lower, 89.6%
- O=C(Nc1cccc(C(F)(F)F)c1)N1CCN(c2cc(-c3cn(-c4ccccc4)nc3-c3cccc(O)c3)ccn2)CC1 — lower, 32.5%
- O=C1C=C(Nc2cccc(Br)c2)c2ccccc2C1=O — lower, 90.2%
- Cn1cc(-c2ccc3ncc(-c4ccc(CC(=O)Nc5cc(C(C)(C)C)no5)cc4)nc3c2)cn1 — lower, 48.9%

`Cc1nc2c(-c3cnc(N)nc3)nc(N3CCOCC3)nc2n1C(C)C` was tested, and the growth was -34.6% (active).
For `CC1(C)CC(=O)c2c(ccc(C(=O)C[C@@H](N)CO)c2N)O1`, the growth was 5.3% (active).
With `C/C(=N\Nc1ccc2ccccc2n1)c1ccccn1` the growth was -36.1% (active).
`CCC(=C(c1ccc(OCCN2CCCC2)cc1)c1ccc(OCCN2CCCC2)cc1)c1ccc(Cl)cc1` was tested, and the growth was -53.5% (active).
`Cc1cnc(NC(=O)Nc2cc(Br)c(C)cc2OC[C@@H]2CNCCO2)cn1` was tested, and the growth was -26.7% (active).
With `CCCCCSc1ccc2nc(NC(=O)OCCC)sc2c1` the growth was 9.55% (active).
`O=C(Cn1ccnc1)Nc1ccc(-c2nc3ccccc3s2)cc1` was tested, and the growth was 0.748% (active).
With `Cc1cc(O)c(=O)cc2c1C[C@H]1CC(C)(C)/C=C/C[C@]3(C)Oc4cc(=O)c(O)cc(C)c4C[C@H]3C[C@H](O)[C@@]1(C)O2` the growth was -16.7% (active) and -22.9% (active).
